# Measured values as given in PubChem BioAssay (NCATS).
# Inconclusive results are not listed. Unmarked numbers belong to inactive results. The source made the active and inactive calls. Calls come from the whole dose curve; as a rule, active = well fitted curve in the direction sought with a large enough effect; inconclusive = small, poorly fitted or top-dose-only effect, or another doubt; inactive = no such curve, though single readings can be large; an effect the other way counts as inactive or inconclusive.
# What was measured:
# [1] = tested on: C33A; assay: Primary qHTS to identify gynecologic anti-cancer compounds using libraries of approved drugs and bioactive compounds (AID 1345084); conditions: Gynecologic cancer cell panel viability, ATPlite luminescence, 48 h; series mostly up to 57.5 µM; note: nearly all actives have a fitted effect of over 55% in size
# How it was run: (§1)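 ATP-based viability (ATPlite), 1,000 cells/well, 16 h pre-incubation, 48 h compound at 37 C, 5% CO2, 15 min RT before read.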
# [2] = tested on: Es-2; assay: as above; conditions: Gynecologic cancer cell panel viability, ATPlite luminescence, 48 h; series mostly up to 57.5 µM
# How it was run: as §1
# [3] = tested on: HeLa; assay: as above; conditions: Gynecologic cancer cell panel viability, ATPlite luminescence, 48 h; series mostly up to 57.5 µM
# How it was run: as §1
# [4] = tested on: Hek293T; assay: as above; conditions: Gynecologic cancer cell panel viability, ATPlite luminescence, 48 h, control line for the selectivity index; series mostly up to 57.5 µM
# How it was run: as §1
# [5] = tested on: OV90; assay: as above; conditions: Gynecologic cancer cell panel viability, ATPlite luminescence, 48 h; series mostly up to 57.5 µM
# How it was run: as §1
# [6] = tested on: Tov112D; assay: as above; conditions: Gynecologic cancer cell panel viability, ATPlite luminescence, 48 h; series mostly up to 57.5 µM
# How it was run: as §1
# [7] = qHTS assay to identify inhibitors of the type 1 interferon - major histocompatibility complex class I in skeletal muscle: Counter screen cell viability and HiBit confirmation (AID 1347412); conditions: iHSKM muscle cells + IFN-b, HiBiT or CellTiter-Glo, 24 h; for activity change, negative = inhibition: at 45.9 µM (top of the series); for all read-outs here: nearly all actives have a fitted effect of over 60% in size
# How it was run: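 Human myoblast knock-in line, 4.0 ng/ml IFN-beta stimulation, 24 h compound treatment. Endpoints: HiBiT lytic luminescence (HLA-B level) and CellTiter Glo (ATP). Dosing 12 concentrations, 3-fold steps, 46 uM highest final.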
# [8] = tested on: CASKI; assay: Primary qHTS to identify gynecologic anti-cancer compounds using libraries of approved drugs and bioactive compounds (AID 1345084); conditions: Gynecologic cancer cell panel viability, ATPlite luminescence, 48 h; series mostly up to 57.5 µM; note: nearly all actives have a fitted effect of over 55% in size
# How it was run: as §1
# [9] = tested on: JEG-3; assay: as above; conditions: Gynecologic cancer cell panel viability, ATPlite luminescence, 48 h; series mostly up to 57.5 µM
# How it was run: as §1
# [10] = tested on: PA-1; assay: as above; conditions: Gynecologic cancer cell panel viability, ATPlite luminescence, 48 h; series mostly up to 57.5 µM
# How it was run: as §1
# [11] = tested on: SKOV3; assay: as above; conditions: Gynecologic cancer cell panel viability, ATPlite luminescence, 48 h; series mostly up to 57.5 µM
# How it was run: as §1
# [12] = tested on: Tov-21-G; assay: as above; conditions: Gynecologic cancer cell panel viability, ATPlite luminescence, 48 h; series mostly up to 57.5 µM
# How it was run: as §1
# [13] = tested on: CAOV3; assay: as above; conditions: Gynecologic cancer cell panel viability, ATPlite luminescence, 48 h; series mostly up to 57.5 µM
# How it was run: as §1
# % is set by controls: 0 for no effect and ±100 for the full control effect; potency is the fitted concentration of half-maximal effect.
compound,measurement,setting,value
c1nc2nc(Nc3ccc(N4CCOCC4)cc3)nc(NC3CCCCC3)c2[nH]1,Potency,[1],inactive
same,Potency,[2],inactive
same,Potency,[3],2.82 µM (active)
same,Potency,[4],inactive
same,Potency,[5],inactive
same,Potency,[6],inactive
same,Potency,[7]; HiBiT,6.25 µM (active)
C=CC(=O)Nc1cccc(Oc2nc(Nc3ccc(N4CCN(C)CC4)cc3)ncc2Cl)c1,Potency,[8],10 µM (active)
same,Potency,[2],inactive
same,Potency,[3],7.94 µM (active)
same,Potency,[9],inactive
same,Potency,[5],inactive
same,Potency,[10],8.91 µM (active)
same,Potency,[11],3.16 µM (active)
same,Potency,[12],8.91 µM (active)
same,Potency,[6],5.62 µM (active)
same,Potency,[7]; HiBiT,22.2 µM (active)
Cc1nc(N)ncc1-c1nc(N2CCOCC2)c2sc(C(C)(C)O)cc2n1,Potency,[1],1.78 µM (active)
same,Potency,[8],0.501 µM (active)
same,Potency,[4],3.16 µM (active)
same,Potency,[5],3.55 µM (active)
same,Potency,[10],7.94 µM (active)
same,Potency,[11],2.82 µM (active)
same,Potency,[12],7.94 µM (active)
Cc1ccc(C(=O)Nc2ccc(CN3CCN(C)CC3)c(C(F)(F)F)c2)cc1C#Cc1cnc2cccnn12,Potency,[1],25.1 µM (active)
same,Potency,[8],14.1 µM (active)
same,Potency,[2],8.91 µM (active)
same,Potency,[3],11.2 µM (active)
same,Potency,[5],15.8 µM (active)
same,Potency,[10],8.91 µM (active)
same,Potency,[11],10 µM (active)
same,Potency,[12],7.08 µM (active)
same,Potency,[6],7.94 µM (active)
same,Potency,[7]; HiBiT,6.25 µM (active)
same,Potency,[7]; Viability,15.7 µM (active)
COc1cccc2nc(-c3cccs3)nc(NN3C(=O)C=C(C)C3=O)c12,Potency,[1],31.6 µM (active)
same,Potency,[2],2.51 µM (active)
same,Potency,[4],1.41 µM (active)
same,Potency,[10],1.58 µM (active)
same,Potency,[6],0.891 µM (active)
same,Potency,[7]; HiBiT,2.79 µM (active)
same,"activity change, negative = inhibition",[7]; Viability,41.4%
Cc1ccc2nc(NC(=O)CSc3nc4c(c(=O)n3-c3ccccc3)SCC4)sc2c1,Potency,[1],inactive
same,Potency,[8],inactive
same,Potency,[2],inactive
same,Potency,[3],inactive
same,Potency,[4],inactive
same,Potency,[9],inactive
same,Potency,[5],inactive
same,Potency,[10],inactive
same,Potency,[12],inactive
same,Potency,[6],inactive
NCC(=O)Nc1ccc(-n2nc(C(F)(F)F)cc2-c2ccc3c(ccc4ccccc43)c2)cc1,Potency,[1],inactive
same,Potency,[8],inactive
same,Potency,[2],inactive
same,Potency,[5],inactive
same,Potency,[11],inactive
same,Potency,[6],inactive
COC(=O)c1ccc2c(C(=Nc3ccc(N(C)C(=O)CN4CCN(C)CC4)cc3)c3ccccc3)c(O)[nH]c2c1,Potency,[1],inactive
same,Potency,[8],inactive
same,Potency,[2],inactive
same,Potency,[4],inactive
same,Potency,[9],inactive
same,Potency,[11],inactive
same,Potency,[6],inactive
NC(=O)c1c(OCc2c(F)cc(Br)cc2F)nsc1NC(=O)NCCCCN1CCCC1,Potency,[1],inactive
same,Potency,[2],inactive
same,Potency,[3],inactive
same,Potency,[4],inactive
same,Potency,[9],inactive
same,Potency,[5],inactive
same,"activity change, negative = inhibition",[7]; HiBiT,-22.6%
COC(=O)Nc1nc2ccc(C(=O)c3ccc(F)cc3)cc2[nH]1,Potency,[1],inactive
same,Potency,[13],inactive
same,Potency,[2],8.91 µM (active)
same,Potency,[3],3.98 µM (active)
same,Potency,[5],inactive
same,Potency,[10],2 µM (active)
same,Potency,[6],3.55 µM (active)
same,"activity change, negative = inhibition",[7]; Viability,-28.8%
O=C(O)C1(Cc2cccc(Nc3nccs3)n2)CCC(Oc2cccc(Cl)c2F)CC1 (centres undefined),Potency,[1],inactive
same,Potency,[8],inactive
same,Potency,[2],inactive
same,Potency,[3],6.31 µM (active)
same,Potency,[4],inactive
same,Potency,[9],inactive
same,Potency,[5],inactive
same,Potency,[6],1 µM (active)
O=C(Nc1ncc(-c2cc(C(F)F)nn2-c2c(Cl)cccc2Cl)s1)C1CC1,Potency,[2],3.16 µM (active)
same,Potency,[3],2.51 µM (active)
same,Potency,[10],1.78 µM (active)
same,Potency,[12],1.78 µM (active)
same,Potency,[6],1.58 µM (active)
Cn1cc(-c2ccncc2)c(-c2ccc(OCc3ccc4ccccc4n3)cc2)n1,Potency,[13],inactive
same,Potency,[8],inactive
same,Potency,[2],inactive
same,Potency,[3],inactive
same,Potency,[4],inactive
same,Potency,[5],inactive
same,Potency,[10],inactive
same,Potency,[12],inactive
same,Potency,[6],inactive
CC(C)(O)c1cc2nc(-c3cnc(N)nc3)nc(N3CCOCC3)c2s1,Potency,[1],3.55 µM (active)
same,Potency,[3],3.98 µM (active)
same,Potency,[4],2 µM (active)
same,Potency,[5],2.82 µM (active)
same,Potency,[10],8.91 µM (active)
same,Potency,[12],3.16 µM (active)
COc1c(OCCCN2CCOCC2)ccc2c3n(c(=NC(=O)c4cnc(N)nc4)nc12)CCN3,Potency,[1],0.316 µM (active)
same,Potency,[8],0.112 µM (active)
same,Potency,[3],1 µM (active)
same,Potency,[10],0.631 µM (active)
same,Potency,[11],0.0631 µM (active)
same,"activity change, negative = cytotoxicity",[6],-17.3% [at 11.6 µM]
